{"source": "the supplement of paper PMC6555819"}
{"test_system": "PXR homodimer (NR concentration 270 nM)", "assay": "PBM binding z-score (relative to random genomic background probes); higher = stronger binding; sequences stand for … in GC…GCGATTGACAGCGTAGAATGAAGG", "outline": "(§1)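 For binding z-scores, the reference was random background probes on custom Agilent 4×180K protein-binding microarrays. These arrays were incubated 1 h with ligand-free nuclear receptor dimers in PBS pH 7.4, 2% milk, 0.02% Triton X-100, 1 mM DTT, 0.2 mg/mL BSA and 0.4 mg/ml salmon testes DNA. Fluorescence was scanned after antibody detection of each partner (one per run) and regression-normalized.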"}
{"sequence": "AATACTGGGTCATCGTAGGCCAGAGTACGCACAG", "PBM binding z-score": 0.428}
{"sequence": "CAGCCTAGGTCAGGGCCGGTATAGGAGGAACGTT", "PBM binding z-score": -0.999}
{"sequence": "TAGCCTAGTTCATTGGGCCAGTATAGTACGCATC", "PBM binding z-score": 0.651}
{"sequence": "ATCGAAAGGTCGAAGTGAGTATAGAGAAAGGGAA", "PBM binding z-score": 0.245}
{"sequence": "GCTAGTTGGTCAGTAACAGGTCACACACCGGTCG", "PBM binding z-score": 0.169}
{"sequence": "GCTAGTTGTTCAGTAAAAGGTCACACACCGGTCG", "PBM binding z-score": 1.13}
{"sequence": "CCGACTGAGGCATAAGGTTACCATAAGCCAGCCC", "PBM binding z-score": -0.308}
{"sequence": "GATACAGGGTCAGCTAAAGGCCAGAGTATGGAAA", "PBM binding z-score": -0.205}
{"sequence": "CCGACTGGAGCAAAGGTTACCATACTCAGTACGA", "PBM binding z-score": 0.124}
{"sequence": "CGTCCAAGGTCAGAGAGGTCAGTGGATGCCGAGT", "PBM binding z-score": 11.7}
{"sequence": "ACTAGTTGGTCAGCTGAGGTCACCCACAATTCGG", "PBM binding z-score": 1.71}
{"sequence": "ATCTCTTGGTAAAGTTCAGTGAAAGATCGATAGA", "PBM binding z-score": 2.31}
{"sequence": "CAAACTAGGTCAAGAGGTCGAAGTCCGCTTCCCG", "PBM binding z-score": 0.441}
{"sequence": "TAGTCTAGGTCATGCGGGCCAGTATAGTGTCGGC", "PBM binding z-score": 0.355}
{"sequence": "CCCACTGGGCCAAAGGTCATTGATTCCAATGCTC", "PBM binding z-score": 1.81}
{"sequence": "ACTAGCAGGCCAAGTTTGGGTCACTCTAACAAAG", "PBM binding z-score": -0.149}
{"sequence": "CATACAGGGTCAGCTAGTCCAGAGTAGGGACGGC", "PBM binding z-score": -0.00687}
{"sequence": "GCTGCTAGGTCAAATGATGGTCAGCTAAAGCTCG", "PBM binding z-score": -0.505}
{"sequence": "TGAAAGAGGTTAAAGATCAGGGAACGTGGCGTCG", "PBM binding z-score": 0.0556}
{"sequence": "AGAACGAGGGCAATGAATTGATAGCACGGGTGGC", "PBM binding z-score": 0.123}
{"sequence": "ATATGTGGGTTACATCCGGGTCATTCAGGCTATG", "PBM binding z-score": 2.92}
{"sequence": "ATACCAGGGTGATCGTGAGGTCGTTGATACTAAC", "PBM binding z-score": 1.47}
{"sequence": "TCTAGCAGGCCAGACGGTCACTCAAGAGGTACGG", "PBM binding z-score": -0.716}
{"sequence": "ACTATTAGTTGAAACGAGGGCAACCGATAGGTTG", "PBM binding z-score": 0.569}
{"sequence": "GCTGCTAGGTCAACTGATAGTCAGCTAAAGCTCG", "PBM binding z-score": -0.294}
{"sequence": "GCTAGCGGGCCATTTGGGTCACTCAATGACGGGC", "PBM binding z-score": -0.44}
{"sequence": "CCGACTGGGGCTTAAGGTTACCATAAGCCAGCCC", "PBM binding z-score": -0.395}
{"sequence": "CGAACGAGGGCATGTGTTGATAGCAAATGCCGAT", "PBM binding z-score": -0.168}
{"sequence": "CAAACTAGGTCAAGGGTCAAAGTCGAGCCAACCA", "PBM binding z-score": 0.825}
{"sequence": "AGAACGAGGGCAATGAGTTGATAGAACGGGTGGC", "PBM binding z-score": 4.31}
{"sequence": "ATCTCTATGTAAAGTTCAGTGAAAGATCGATAGA", "PBM binding z-score": 2.03}
{"sequence": "GCTTGTAGATCAAGGTTAAGAAAGACTAAGCTAA", "PBM binding z-score": -0.212}
{"sequence": "GCTATTAGTTGAAGGGGCAACCGAATGATTCTCG", "PBM binding z-score": -0.028}
{"sequence": "AGTCAAAGTTCACTAGGTACCGTAAGATTCAGCT", "PBM binding z-score": 3.98}
{"sequence": "TAGCCTAGGTCAGATCGGGCCTGTATACGCTATA", "PBM binding z-score": -0.728}
{"sequence": "TCATATAGGTAAAGGTGTAAGTCGAACGATATGA", "PBM binding z-score": -0.297}
{"sequence": "GCGACTGGGGCATCAGCAGGTTACCATAACTTAA", "PBM binding z-score": -0.654}
{"sequence": "GCAGACAGGTGAAACGCAGGTAAATCAGGGTGGC", "PBM binding z-score": -0.443}
{"sequence": "CAAACTAGGTCACCGGAAGGTCAAAGTCCGCATG", "PBM binding z-score": 1.99}
{"sequence": "ACTATTAGTTGACTTAGGGTAACCGATACGACGC", "PBM binding z-score": 0.517}
{"test_system": "RARa:RXR (NR concentration 270 nM, RXRa partner concentration 90 nM)", "assay": "PBM binding z-score (relative to random genomic background probes); higher = stronger binding; sequences stand for … in GC…GCGATTGACAGCGTAGAATGAAGG", "outline": "as §1"}
{"sequence": "AATACTGGGTCATCGTAGGCCAGAGTACGCACAG", "PBM binding z-score": 2.35}
{"sequence": "CAGCCTAGGTCAGGGCCGGTATAGGAGGAACGTT", "PBM binding z-score": 0.69}
{"sequence": "TAGCCTAGTTCATTGGGCCAGTATAGTACGCATC", "PBM binding z-score": -0.0581}
{"sequence": "ATCGAAAGGTCGAAGTGAGTATAGAGAAAGGGAA", "PBM binding z-score": 2.76}
{"sequence": "GCTAGTTGGTCAGTAACAGGTCACACACCGGTCG", "PBM binding z-score": 2.32}
{"sequence": "GCTAGTTGTTCAGTAAAAGGTCACACACCGGTCG", "PBM binding z-score": 5.29}
{"sequence": "CCGACTGAGGCATAAGGTTACCATAAGCCAGCCC", "PBM binding z-score": 1.03}
{"sequence": "GATACAGGGTCAGCTAAAGGCCAGAGTATGGAAA", "PBM binding z-score": 4.25}
{"sequence": "CCGACTGGAGCAAAGGTTACCATACTCAGTACGA", "PBM binding z-score": 2.73}
{"sequence": "CGTCCAAGGTCAGAGAGGTCAGTGGATGCCGAGT", "PBM binding z-score": 5.33}
{"sequence": "ACTAGTTGGTCAGCTGAGGTCACCCACAATTCGG", "PBM binding z-score": 4.87}
{"sequence": "ATCTCTTGGTAAAGTTCAGTGAAAGATCGATAGA", "PBM binding z-score": 1.63}
{"sequence": "CAAACTAGGTCAAGAGGTCGAAGTCCGCTTCCCG", "PBM binding z-score": 4.93}
{"sequence": "TAGTCTAGGTCATGCGGGCCAGTATAGTGTCGGC", "PBM binding z-score": 2.07}
{"sequence": "CCCACTGGGCCAAAGGTCATTGATTCCAATGCTC", "PBM binding z-score": 6.34}
{"sequence": "ACTAGCAGGCCAAGTTTGGGTCACTCTAACAAAG", "PBM binding z-score": 1.57}
{"sequence": "CATACAGGGTCAGCTAGTCCAGAGTAGGGACGGC", "PBM binding z-score": 2.91}
{"sequence": "GCTGCTAGGTCAAATGATGGTCAGCTAAAGCTCG", "PBM binding z-score": 3.18}
{"sequence": "TGAAAGAGGTTAAAGATCAGGGAACGTGGCGTCG", "PBM binding z-score": 3.68}
{"sequence": "AGAACGAGGGCAATGAATTGATAGCACGGGTGGC", "PBM binding z-score": 0.568}
{"sequence": "ATATGTGGGTTACATCCGGGTCATTCAGGCTATG", "PBM binding z-score": 3.51}
{"sequence": "ATACCAGGGTGATCGTGAGGTCGTTGATACTAAC", "PBM binding z-score": 2.44}
{"sequence": "TCTAGCAGGCCAGACGGTCACTCAAGAGGTACGG", "PBM binding z-score": -0.457}
{"sequence": "ACTATTAGTTGAAACGAGGGCAACCGATAGGTTG", "PBM binding z-score": 1.38}
{"sequence": "GCTGCTAGGTCAACTGATAGTCAGCTAAAGCTCG", "PBM binding z-score": 2.13}
{"sequence": "GCTAGCGGGCCATTTGGGTCACTCAATGACGGGC", "PBM binding z-score": 0.906}
{"sequence": "CCGACTGGGGCTTAAGGTTACCATAAGCCAGCCC", "PBM binding z-score": 1.08}
{"sequence": "CGAACGAGGGCATGTGTTGATAGCAAATGCCGAT", "PBM binding z-score": 0.367}
{"sequence": "CAAACTAGGTCAAGGGTCAAAGTCGAGCCAACCA", "PBM binding z-score": 7.15}
{"sequence": "AGAACGAGGGCAATGAGTTGATAGAACGGGTGGC", "PBM binding z-score": 0.324}
{"sequence": "ATCTCTATGTAAAGTTCAGTGAAAGATCGATAGA", "PBM binding z-score": 1.18}
{"sequence": "GCTTGTAGATCAAGGTTAAGAAAGACTAAGCTAA", "PBM binding z-score": 0.726}
{"sequence": "GCTATTAGTTGAAGGGGCAACCGAATGATTCTCG", "PBM binding z-score": 0.0521}
{"sequence": "AGTCAAAGTTCACTAGGTACCGTAAGATTCAGCT", "PBM binding z-score": 2.9}
{"sequence": "TAGCCTAGGTCAGATCGGGCCTGTATACGCTATA", "PBM binding z-score": 1.22}
{"sequence": "TCATATAGGTAAAGGTGTAAGTCGAACGATATGA", "PBM binding z-score": 0.259}
{"sequence": "GCGACTGGGGCATCAGCAGGTTACCATAACTTAA", "PBM binding z-score": 0.57}
{"sequence": "GCAGACAGGTGAAACGCAGGTAAATCAGGGTGGC", "PBM binding z-score": 0.514}
{"sequence": "CAAACTAGGTCACCGGAAGGTCAAAGTCCGCATG", "PBM binding z-score": 6.98}
{"sequence": "ACTATTAGTTGACTTAGGGTAACCGATACGACGC", "PBM binding z-score": 0.73}
